Here are results for ten molecules from PubChem BioAssay (NCI).

Assay [1] is described as follows: NCI Yeast Anticancer Drug Screen. Data for the rad50 strain (AID 155).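 Further: 0% = growth of vehicle-only cultures of the same strain.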 The settings on record: S. cerevisiae rad50 strain growth inhibition, hits give high values. A digest of the protocol: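 Growth of the mutant yeast was measured after compound exposure and referenced to vehicle-treated cultures.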
Assay [2] is described as follows: NCI Yeast Anticancer Drug Screen. Data for the mec2-1 strain (AID 157). The settings on record: S. cerevisiae mec2-1 strain, hits give high values. An outline of the steps:
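mec2-1 yeast strain, carrying an alteration in DNA damage repair or cell cycle control, was exposed to compounds; growth inhibition was measured relative to vehicle-treated controls.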

Assay [3] is described as follows: NCI Yeast Anticancer Drug Screen. Data for the sgs1 mgt1 strain (AID 161).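 Further: 0% = growth of cultures given vehicle only.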 The conditions noted are these: S. cerevisiae sgs1 mgt1 strain, hits give high values. A digest of the protocol: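 Percent growth inhibition was derived by comparing compound-exposed mutant yeast with vehicle-exposed cultures. The strain carries alterations in DNA damage repair.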
Assay [4] is described as follows: NCI Yeast Anticancer Drug Screen. Data for the cln2 rad14 strain (AID 165).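 Further: 0% = growth equal to vehicle treated cultures.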 The conditions noted are these: S. cerevisiae cln2 rad14 strain, hits give high values. An outline of the steps: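 Yeast carrying cln2 and rad14 alterations (cell cycle control and DNA damage repair) were exposed to compounds. Growth inhibition was measured against vehicle-treated controls.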

A short description of assay [5]: NCI Yeast Anticancer Drug Screen. Data for the bub3 strain (AID 167). The settings on record: S. cerevisiae bub3 mutant strain, hits give high values. A digest of the protocol:
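Whole-cell yeast assay. The mutant strain was incubated with compounds, and growth inhibition was determined by comparison with vehicle-treated cells.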

The nature of assay [6]: NCI Yeast Anticancer Drug Screen. Data for the mlh1 rad18 strain (AID 175). The conditions noted are these: S. cerevisiae mlh1 rad18 strain growth inhibition, hits give high values. An outline of the steps: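 Growth inhibition of the yeast strain was measured after compound exposure and expressed relative to vehicle-treated controls. The strain carries defined defects in DNA damage repair.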

The mark [7] stands for this setting: at 5.0 µM (retest, dose inferred, filed as 0.5).
Setting [8] is: at 50.0 µM (retest, dose inferred, filed as 5.0).

Compounds without any hit were thinned out: in the full panel of roughly 79,000, 15% have a hit. Unmarked numbers belong to inactive results. Active and inactive are the calls of the source. No stated cut-off is given here; in the data, active means growth inhibition above about 70%; inactive means the rest.

Take `CC(C)[S-].CC(C)[S-].[Pt+2].c1ccc([PH+](c2ccccc2)c2ccccc2)cc1.c1ccc([PH+](c2ccccc2)c2ccccc2)cc1`: the growth inhibition is 4% in assay [1] (setting [7]); 96% (active) in assay [1] (setting [8]); 88.2% (active) in assay [1] (at 50.0 µM); 5% in assay [2] (setting [7]); 97% (active) in assay [2] (setting [8]); 90.3% (active) in assay [2] (at 50.0 µM). Moreover, the growth inhibition in assay [3] (setting [7]) was 2%; in assay [3] (setting [8]) it was 98% (active); in assay [3] (at 50.0 µM), 86.2% (active); in assay [4] (setting [7]) it was -2%; in assay [4] (setting [8]), 96% (active); in assay [4] (at 50.0 µM), 55.9%. Besides, the growth inhibition in assay [5] (setting [7]) is 7%; in assay [5] (setting [8]), 97% (active); in assay [5] (at 50.0 µM), 67.3%; in assay [6] (setting [7]), 4%; in assay [6] (setting [8]), 97% (active); in assay [6] (at 50.0 µM) it was 95.7% (active).
`O=C(O)C(F)(F)F.[Ag]`: the growth inhibition in assay [1] (setting [7]) was 99% (active); in assay [1] (setting [8]), 98% (active); in assay [1] (at 50.0 µM), 98.1% (active); in assay [2] (setting [7]), 100% (active); in assay [2] (setting [8]), 99% (active); in assay [2] (at 50.0 µM), 99.2% (active). The growth inhibition was 99% (active) in assay [3] (setting [7]); 99% (active) in assay [3] (setting [8]); 99.1% (active) in assay [3] (at 50.0 µM); 99% (active) in assay [4] (setting [7]); 99% (active) in assay [4] (setting [8]); 98.7% (active) in assay [4] (at 50.0 µM). For the same molecule, the growth inhibition in assay [5] (setting [7]) was 99% (active); in assay [5] (setting [8]), 98% (active); in assay [5] (at 50.0 µM), 98.5% (active); in assay [6] (setting [7]), 99% (active); in assay [6] (setting [8]), 99% (active); in assay [6] (at 50.0 µM), 97.6% (active).
`C/C(=N\NC(N)=O)C(CN1CCCCC1)C(c1ccccc1)c1c(O)c2ccccc2oc1=O` (stereo unspecified): the growth inhibition is 14% in assay [1] (setting [7]); 14% in assay [1] (setting [8]); 82.7% (active) in assay [1] (at 50.0 µM); 15% in assay [2] (setting [7]); 15% in assay [2] (setting [8]); 83% (active) in assay [2] (at 50.0 µM). Further, the growth inhibition is 6% in assay [3] (setting [7]); 6% in assay [3] (setting [8]); 87.6% (active) in assay [3] (at 50.0 µM); 0% in assay [4] (setting [7]); 0% in assay [4] (setting [8]); 72.8% (active) in assay [4] (at 50.0 µM). In addition, the results for the growth inhibition in assay [5] (setting [7]), in assay [5] (setting [8]) and in assay [5] (at 50.0 µM) were 17%, 17% and 79% (active), respectively.
For `O=C1OCC2CC3C4C=CC(C4)C3C12` (stereo unspecified), the growth inhibition is 40% in assay [1] (setting [7]); 99% (active) in assay [1] (setting [8]); 99.2% (active) in assay [1] (at 50.0 µM); 47% in assay [2] (setting [7]); 100% (active) in assay [2] (setting [8]); 99.5% (active) in assay [2] (at 50.0 µM). Further, the growth inhibition was 69% in assay [3] (setting [7]); 99% (active) in assay [3] (setting [8]); 99.4% (active) in assay [3] (at 50.0 µM); 4% in assay [4] (setting [7]); 99% (active) in assay [4] (setting [8]); 99% (active) in assay [4] (at 50.0 µM). Also, the growth inhibition in assay [5] (setting [7]) was 20%; in assay [5] (setting [8]), 99% (active); in assay [5] (at 50.0 µM), 99.4% (active); in assay [6] (setting [7]), 77% (active); in assay [6] (setting [8]), 99% (active); in assay [6] (at 50.0 µM) it was 99.2% (active).
As to `CCOc1c(Br)cc(N=Cc2ccc(N(CCCl)CCCl)c(OC)c2)cc1Br`, the growth inhibition in assay [1] (setting [7]) is 6%; in assay [1] (setting [8]) it was 80% (active); in assay [1] (at 50.0 µM) it was 85.2% (active); in assay [2] (setting [7]), -5%; in assay [2] (setting [8]), 79% (active); in assay [2] (at 50.0 µM), 45.8%. The growth inhibition in assay [3] (setting [7]) is -86%; in assay [3] (setting [8]), 69%; in assay [3] (at 50.0 µM), 76.2% (active); in assay [4] (setting [7]), -3%; in assay [4] (setting [8]) it was 49%; in assay [4] (at 50.0 µM) it was 44.4%. In addition, the growth inhibition in assay [5] (setting [7]) is -11%; in assay [5] (setting [8]), -16%; in assay [5] (at 50.0 µM), -15.8%.
As for `CC1(C)N=C(N)N=C(N)N1c1ccc(OCC(=O)Nc2cccc(S(=O)(=O)F)c2)c(Cl)c1`, the growth inhibition is 4% in assay [1] (setting [7]); 38% in assay [1] (setting [8]); 70.5% (active) in assay [1] (at 50.0 µM); -20% in assay [2] (setting [7]); 97% (active) in assay [2] (setting [8]); 95.6% (active) in assay [2] (at 50.0 µM). Besides, the growth inhibition was -3% in assay [3] (setting [7]); 63% in assay [3] (setting [8]); 64.1% in assay [3] (at 50.0 µM); -2% in assay [4] (setting [7]); -5% in assay [4] (setting [8]); -25.9% in assay [4] (at 50.0 µM). Moreover, the growth inhibition is -6% in assay [5] (setting [7]); 32% in assay [5] (setting [8]); -1.45% in assay [5] (at 50.0 µM); 12% in assay [6] (setting [7]); 65% in assay [6] (setting [8]); 45% in assay [6] (at 50.0 µM).
`Cc1cc[n+](C2=C(Nc3c(C)cccc3C)C(=O)c3ccccc3C2=O)cc1`: the growth inhibition in assay [1] (setting [7]) is 44%; in assay [1] (setting [8]), 88% (active); in assay [1] (at 50.0 µM) it was 89.7% (active); in assay [2] (setting [7]), 5%; in assay [2] (setting [8]) it was 61%; in assay [2] (at 50.0 µM) it was 73.2% (active). Also, the growth inhibition was -6% in assay [3] (setting [7]); 67% in assay [3] (setting [8]); 68.1% in assay [3] (at 50.0 µM); -7% in assay [4] (setting [7]); 54% in assay [4] (setting [8]); 15.2% in assay [4] (at 50.0 µM). Besides, the growth inhibition in assay [5] (setting [7]) is 6%; in assay [5] (setting [8]), 66%; in assay [5] (at 50.0 µM), 48.4%.
For the molecule `COC1(O[C@H]2CC[C@H]3[C@@H]4CCC5=CC(=O)CC[C@]5(C)[C@H]4CC[C@]23C)CCCCC1`, the growth inhibition is 3% in assay [1] (setting [7]); -8% in assay [1] (setting [8]); 99.5% (active) in assay [1] (at 50.0 µM); 5% in assay [2] (setting [7]); 2% in assay [2] (setting [8]); 99.5% (active) in assay [2] (at 50.0 µM). Besides, the growth inhibition was -30% in assay [3] (setting [7]); -33% in assay [3] (setting [8]); 99.5% (active) in assay [3] (at 50.0 µM); 1% in assay [4] (setting [7]); -4% in assay [4] (setting [8]); 99.2% (active) in assay [4] (at 50.0 µM). For the same molecule, the growth inhibition in assay [5] (setting [7]) is 1%; in assay [5] (setting [8]), -4%; in assay [5] (at 50.0 µM), 99.1% (active); in assay [6] (setting [7]) it was -25%; in assay [6] (setting [8]), -56%; in assay [6] (at 50.0 µM) it was 99.4% (active).
Consider `COC(=O)C1c2c(C)cc3n2C(C=CC3)C1C(=O)OC` (stereo unspecified), for which the growth inhibition is 7% in assay [1] (setting [7]); 69% in assay [1] (setting [8]); 13.2% in assay [1] (at 50.0 µM); 36% in assay [2] (setting [7]); 96% (active) in assay [2] (setting [8]); 19.1% in assay [2] (at 50.0 µM). For the same molecule, the growth inhibition in assay [3] (setting [7]) is -6%; in assay [3] (setting [8]) it was 24%; in assay [3] (at 50.0 µM) it was 4.95%; in assay [4] (setting [7]) it was 67%; in assay [4] (setting [8]) it was 78% (active); in assay [4] (at 50.0 µM) it was 26.6%. Moreover, the growth inhibition in assay [5] (setting [7]) is 64%; in assay [5] (setting [8]), 92% (active); in assay [5] (at 50.0 µM), -10.2%; in assay [6] (setting [7]), -9%; in assay [6] (setting [8]), 54%; in assay [6] (at 50.0 µM), -3.5%.
Consider `CC[PH+](CC)CC[S-].CC[PH+](CC)CC[S-].[Au+].[Au+]`, for which the growth inhibition in assay [1] (setting [7]) was 5%; in assay [1] (setting [8]) it was 13%; in assay [1] (at 50.0 µM) it was 46.4%; in assay [2] (setting [7]), 14%; in assay [2] (setting [8]), 18%; in assay [2] (at 50.0 µM), -0.55%. The growth inhibition in assay [3] (setting [7]) is 12%; in assay [3] (setting [8]) it was 23%; in assay [3] (at 50.0 µM), 11.2%; in assay [4] (setting [7]), 4%; in assay [4] (setting [8]) it was 6%; in assay [4] (at 50.0 µM), -12.4%. Besides, the growth inhibition in assay [5] (setting [7]) is 14%; in assay [5] (setting [8]), 7%; in assay [5] (at 50.0 µM) it was 8.1%; in assay [6] (setting [7]), 55%; in assay [6] (setting [8]), 15%; in assay [6] (at 50.0 µM), -35.8%.
